Assay outcomes (PubChem)
Sampled rows, rich in hits. Any-hit rate of the full collection: about 3.5%.
UGM FP inh: inhibitors of M. tuberculosis UDP-galactopyranose mutase; purified UGM, fluorescence polarization probe displacement; inhibition, % at 10 µM; P9WIQ1; 0.06% of 320,000 active; in the data active means inhibition above about 10%, passing the limit was not always enough; inconclusive means no clear call, values can overlap the other calls
Target sequence (P9WIQ1 whole entry, looked up): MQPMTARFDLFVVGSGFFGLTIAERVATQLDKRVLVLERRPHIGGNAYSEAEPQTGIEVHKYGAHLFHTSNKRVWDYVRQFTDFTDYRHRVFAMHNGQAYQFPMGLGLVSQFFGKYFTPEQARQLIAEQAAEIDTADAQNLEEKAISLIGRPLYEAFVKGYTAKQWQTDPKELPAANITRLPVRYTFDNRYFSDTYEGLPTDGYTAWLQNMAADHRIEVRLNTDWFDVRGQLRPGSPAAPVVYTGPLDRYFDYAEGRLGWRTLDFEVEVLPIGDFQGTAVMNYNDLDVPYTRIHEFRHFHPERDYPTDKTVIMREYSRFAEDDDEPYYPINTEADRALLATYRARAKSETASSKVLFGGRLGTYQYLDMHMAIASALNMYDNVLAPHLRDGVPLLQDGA
FBA Mtb inh: Mtb fructose-bisphosphate aldolase inhibition; P9WQA3; purified M. tuberculosis FBA, fluorescence read-out; inhibition, % at 1 µM; 2.3% of 360,000 active; AID 588726; in the data active means inhibition above about 27%
Mtb betalactam: beta-lactam sensitization of Mtb H37Rv; M. tuberculosis H37Rv growth with meropenem, percent inhibition; 0.27% of 330,000 active; inhibition, % at 25 µM; AID 434955; call rule not given here;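 further: growth measured after seven days incubation then overnight dye step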
Rv3671c protease: inhibits the M. tuberculosis serine protease Rv3671c; P9WHR9; inhibition, % at 5.96 µM; 0.048% of 320,000 active; in the data active means inhibition above about 38%;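 further: extracellular domain of Rv3671c used as enzyme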
GDH-TPI counter: counter-screen for M. tuberculosis FBA inhibitors: GDH-TPI coupled enzymes | AID 588335 | 1.2% of 360,000 active | inhibition, % at 4.8 µM | GDH-TPI coupled enzyme counterscreen, NADH absorbance; in the data active means inhibition above about 30%
Large screens that a line does not name were inactive.

Cc1ccc(C)c(S(=O)(=O)Nc2ccccc2C(=O)Nc2cc(C)on2)c1	FBA Mtb inh 135
Cc1c(C(=O)OCC(=O)N2CC(C)OC(C)C2)oc2ccc(Br)cc12 (configuration not stated)	none
Cc1ccc(-c2nc3ncccc3o2)cc1NC(=S)NC(=O)c1ccco1	none
CC(=O)NCCc1c[nH]c2ccc(OCC(O)CNC(C)(C)C)cc12 (configuration not stated)	none
O=C(/C=C/NCc1cccnc1)c1ccc(Br)cc1	GDH-TPI counter 53.7
Cc1cc(O)c(C=Nc2ccc(N3CCOCC3)cc2)c(C)c1Cl	none
C=CCN(C(=O)CSc1nc2ccsc2c(=O)n1Cc1ccc(C(=O)O)cc1)c1ccccc1	none (no result: UGM FP inh, Mtb betalactam, Rv3671c protease)
Cc1cc2c(cc1C)NC(c1cccnc1)C1=C(CC(C)(C)CC1=O)N2 (configuration not stated)	GDH-TPI counter 33
CCn1c2ccccc2c2cc(/C=N/NC(=O)c3ccccc3C)ccc21	GDH-TPI counter 35
COc1cc(C(O)c2nc(/C=C/c3ccc(C(F)(F)F)cc3)cs2)ccc1F (configuration not stated)	none (no result: UGM FP inh, Mtb betalactam, Rv3671c protease)
Cn1cc(Br)c(C(=O)NN2C(=O)C3C4C=CC(C5CC45)C3C2=O)n1 (configuration not stated)	none
COCc1ccc(CN2CCCC(C(=O)Nc3ccc(-c4cccc(OC)c4)cc3)C2)o1 (configuration not stated)	none
Cc1cccc(NC(=O)CSCC(=O)N(C)CCOc2ccc(Cl)cc2)c1	none
COc1cc(/C=C(\C#N)c2nc3ccc(C)cc3[nH]2)cc([N+](=O)[O-])c1O	none (no result: UGM FP inh, Mtb betalactam, Rv3671c protease)
COc1ccc(OCC(=O)N/N=C/c2ccc(N(C)C)cc2)cc1	GDH-TPI counter 34
COc1ccc(C(=O)Cn2c(C(=O)/C=C/c3ccccc3)nc3ccccc32)cc1	GDH-TPI counter 32.2
CN(C)c1ccc(C=Nc2cnn(C)c2C(N)=O)cc1	GDH-TPI counter 35.4
COc1ccccc1CCN=C(N)NS(=O)(=O)c1ccc(C)c(C)c1	none
COc1ccc(C(=O)NCCCN2CCCC2=O)cc1	none
Oc1ccc(C=NNC(=S)Nc2ccccc2)nc1	GDH-TPI counter 54 (no result: UGM FP inh, Mtb betalactam, Rv3671c protease)
COc1ccc(-c2nc(C#N)c(N3CCC(C(N)=O)CC3)o2)cc1OC	FBA Mtb inh active
COc1ccc(OC)c(N(CC(=O)NCCSC2CCCCC2)S(=O)(=O)c2ccccc2)c1	none
COc1cccc(C2CC(=O)C3=C(C2)Nc2ccccc2N(C(=O)CCC(=O)O)C3c2ccc(F)cc2)c1 (configuration not stated)	none
CCN(CC)CCn1c2c(c(SCC(=O)Nc3cc(OC)cc(OC)c3)nc1=O)CCC2	none
O=S(=O)(Nc1ccc(-c2nc3cccnc3s2)cc1)c1cc(F)ccc1F	FBA Mtb inh active
Cc1cccn2c(=O)c3cc(C(=O)NC(C)c4ccccc4)c(=N)n(CCCn4ccnc4)c3nc12 (configuration not stated)	FBA Mtb inh 161
CCn1c(=O)c2cc(C(=O)N(C)c3ccc(OC)cc3OC)sc2c2ccccc21	GDH-TPI counter 49.4
CN(C)c1ccc(/C=N/NC(=O)CNC(=O)/C=C/c2ccco2)cc1	GDH-TPI counter 40.5
O=C1NC(=S)SC1=C1CCCCCC1	GDH-TPI counter 33
COc1cccc(/C(O)=C2\C(=O)C(=O)N(c3ccccn3)C2c2cccc(OC)c2OC)c1 (configuration not stated)	GDH-TPI counter 41.2
CSc1ccc(-c2nc(CN3CCCCC3c3cccnc3)c(C)o2)cc1 (configuration not stated)	none
Cc1ccc(/C=N/NC(=O)C(=O)N/N=C/c2ccc(C)o2)o1	none
O=C(CC(=O)c1ccccc1)CS(=O)(=O)c1ccccc1	GDH-TPI counter 40.5 (no result: UGM FP inh, Mtb betalactam, Rv3671c protease)
CN(Cc1ccccc1)S(=O)(=O)c1ccc(N2CCOCC2)nc1	none
CC(=O)Nc1ccc2nc(-c3cccs3)[nH]c2c1	FBA Mtb inh active, GDH-TPI counter 44
COC(=O)c1cc2c(s1)-c1ccccc1CC2	FBA Mtb inh 94.4
COc1ccc(/C=C(\C#N)C(=O)NCc2ccccc2)cc1	GDH-TPI counter 40
CCOc1ccccc1NC(=S)NC(=O)C1CCCCC1	none
COC(=O)c1cc2c(s1)-c1cc(F)ccc1OC2	FBA Mtb inh 61.7, GDH-TPI counter 30.6
CCOC(=O)c1ccc(N)cc1	none
Cc1[nH][nH]c(=O)c1C(c1c(C)[nH][nH]c1=O)c1cn(Cc2ccccc2Cl)c2ccccc12	none (no result: UGM FP inh, Mtb betalactam, Rv3671c protease)
COc1ccc(NC(=O)C#Cc2ccccc2)cc1OC	GDH-TPI counter 34
CN(C)CCOC(=O)c1ccc2c(c1)S(=O)(=O)c1ccccc1C2=O	none
C=CCNC(=O)/C(=C\C=C\c1ccccc1)NC(=O)c1ccccc1Cl	GDH-TPI counter 31.3
CCOC(=O)c1cc(CC)sc1NC(=O)COC(=O)c1cc[n+]([O-])cc1	none
O=C(c1ccc2c3c(cccc13)CC2)C1CCCN(C(=O)c2cc[n+]([O-])cc2)C1 (configuration not stated)	none
Cc1c(O)ccc(C(=O)COc2ccc(F)cc2)c1O	GDH-TPI counter 32
NC1=NC(c2ccccc2)=NC1(NC(=O)c1ccccc1)C(Cl)Cl (configuration not stated)	none
Cc1cc(=O)n2[nH]c(C(=O)O)nc2n1	none
CCCc1cc(NCCN(C)C)n2c(nc3ccccc32)c1C#N	FBA Mtb inh 162
CCOC(=O)c1cn2nc(Oc3cccc(C(F)(F)F)c3)ccc2n1	FBA Mtb inh 66.0
CC(=O)c1ccc(N2CCN(C(=O)C3(S(=O)(=O)c4ccc(Cl)cc4)CC3)CC2)cc1	GDH-TPI counter 34.0
N/C(=N\OC(=O)CCn1cccc(C(F)(F)F)c1=O)c1ccc(Cl)cc1	none
CCOC(=O)CN1C(=O)N[C@@H](c2ccco2)C(C(=O)OC)=C1C	none
CCn1c(=O)c2cc(C(=O)N(C)c3cc(C)ccc3OC)sc2c2ccccc21	GDH-TPI counter 32.5
CC1CN(S(=O)(=O)c2cccc(C(=O)OCc3cc(=O)oc4cc(O)ccc34)c2)CC(C)O1 (configuration not stated)	none
Cc1ccc(C(=O)N/N=C\c2ccc(Br)o2)o1	GDH-TPI counter 58
COc1ccc(-c2ccc(OC)cc2)cc1	none
Cc1c(CCCl)c(Cl)n2c(nc3ccccc32)c1C#N	none (no result: UGM FP inh, Mtb betalactam, Rv3671c protease)
CN1C(=O)C(CC(=O)O)S/C1=N\N=C\c1ccc(O)cc1O (configuration not stated)	GDH-TPI counter 51.9
Cc1ccc(CN2CCN(Cc3cnc(N4CCOCC4)s3)CC2CCO)o1 (configuration not stated)	none
COc1ccc(C2/C(=C(/O)c3ccccc3)C(=O)C(=O)N2c2ccccn2)cc1OC (configuration not stated)	none
O=C1N/C(=C/c2ccc(N3CCOCC3)o2)C(=O)N1c1cccc(Cl)c1	none
CCCn1c(-c2ccccc2)nc2c(=O)n(C)c(=O)[nH]c21	FBA Mtb inh active
Clc1nc2sccn2c1/C=N/n1cnc2ccccc21	GDH-TPI counter 47
CC(=O)Nc1ccc(/C=N/NC(=O)c2cc3cc(C)ccc3nc2C)cc1	GDH-TPI counter 38
Fc1ccc(C2=CC(c3ccc(Br)o3)n3ncnc3N2)cc1 (configuration not stated)	FBA Mtb inh 42.8
COc1cc(/C=N/NC(=O)c2ccc(O)cc2)ccc1OCC(=O)N1CC(C)OC(C)C1 (configuration not stated)	GDH-TPI counter 52
